A selection: hits, their analogues and other compounds. The true share with any hit is near 6.5%.
MARV entry inh = qHTS for inhibitors of binding or entry into cells for Marburg Virus. hit rate 1.8% among 300,000. Marburg virus pseudotyped entry inhibition, cell reporter. Potency, µM (titrated, usually from 37.8 µM), actives largely listed as inhibitors; calls by dose curve; tested in HEK293 cells
VACV Venus inh = qHTS for Stage-Specific Inhibitors of Vaccinia Orthopoxvirus: Venus Reporter Primary qHTS; Vaccinia virus Venus reporter expression, fluorescence; hit rate 0.46% among 330,000; AID 720580, 2013; Potency, µM (highest dose often 36.5 µM), actives largely listed as inhibitors; calls by dose curve; tested in A549 cells; also: nearly all actives have a fitted effect of over 30% in size
LASV entry inh = qHTS for Inhibitors of binding or entry into cells for Lassa Virus; Lassa virus pseudotype entry inhibition, cell reporter; Potency, µM (top dose mostly 37.9 µM), actives largely listed as inhibitors; hit rate 1.2% among 300,000; AID 540256, 2011; calls by dose curve; tested in HEK293 cells; also: nearly all actives have a fitted effect of over 50% in size
FMDV inh = High Throughput Screening for Foot and Mouth Disease Virus Antivirals. Potency, µM (titrated, usually from 57.9 µM), actives largely listed as inhibitors. FMDV antiviral cell-based qHTS. hit rate 1.2% among 410,000; calls by dose curve; tested in HEK293T cells; also: read-out not given here; nearly all actives have a fitted effect of over 45% in size
VACV mCherry inh = qHTS for Stage-Specific Inhibitors of Vaccinia Orthopoxvirus: mCherry Reporter Primary qHTS; Vaccinia virus mCherry reporter infection, fluorescence; Potency, µM (doses to about 36.5 µM), usual class: inhibitors; hit rate 0.63% among 310,000; calls by dose curve; tested in A549 cells; also: nearly all actives have a fitted effect of over 35% in size
HCMV inh = qHTS Assay for inhibitors of the human cytomegalovirus (HCMV). HFF cells, HCMV-luciferase reporter, 72 h; active compounds read low. activity change, negative = inhibition, % at 57.5 µM. hit rate 4.5% among 410,000; in the data active = activity change below about -60%; inconclusive = no clear call, values can overlap the other calls; inactive = above about -39%
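Luciferase read-out from HCMV-luciferase-infected HFFs (MOI 1 PFU/cell) 72 h post infection at 37C; compounds added after 16 h cell attachment; activity normalized between buffer-only basal and Salinomycin (10uM) inhibitor controls.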
Each line names hits and unclear results; the compound was inactive in the other large screens; ! = not active in a repeat.

CCOC(=O)N1CCN(c2c(NCCCN(C)c3ccccc3)c(=O)c2=O)CC1	HCMV inh -75.0 (no result: MARV entry inh, LASV entry inh)
O=C(N/N=C/c1ccc([N+](=O)[O-])o1)c1ccc2c(c1)OCO2	HCMV inh -96 (no result: MARV entry inh, VACV Venus inh, LASV entry inh, VACV mCherry inh)
COc1ccc(OC)c(-c2nnc3n2N=C(c2ccc(OC)c(OC4CCCC4)c2)CS3)c1	FMDV inh inconclusive, HCMV inh -88 (no result: MARV entry inh, VACV Venus inh, LASV entry inh, VACV mCherry inh)
CCC1CCCCN1C(=O)CSc1nc2c([nH]c3ccccc32)c(=O)n1-c1cccc(OC)c1 (stereo not given)	LASV entry inh inconclusive, VACV mCherry inh inconclusive, HCMV inh -91 (no result: MARV entry inh)
CCCCCCNC(=O)O[C@H]1Cn2c(=O)n(CCCCCC)c(=O)n2[C@@H]2CN(S(=O)(=O)c3ccc(C)cc3)C[C@]12O	VACV Venus inh 16µM, FMDV inh inconclusive, VACV mCherry inh inconclusive, HCMV inh -103 (no result: MARV entry inh, LASV entry inh)
N=c1nc(-c2ccccc2)n(-c2ccccc2)s1	none (no result: MARV entry inh, LASV entry inh, FMDV inh, HCMV inh)
O=C(N/N=C\c1ccc(-c2ccc([N+](=O)[O-])cc2)o1)c1ccc2c(c1)OCO2	none
CC1CCN(c2nnc(-c3cccs3)c3ccccc23)CC1	HCMV inh -66.5 (no result: VACV Venus inh, LASV entry inh, VACV mCherry inh)
CC1CCN(S(=O)(=O)c2ccc(NC(=O)c3ccccc3F)cc2)CC1	HCMV inh -62 (no result: LASV entry inh)
O=C(c1ccc(Cl)cc1)C1CCCN(Cc2ccc3ncccc3c2)C1 (stereo not given)	MARV entry inh inconclusive, FMDV inh inconclusive, HCMV inh -75 (no result: LASV entry inh)
Cc1ccc(F)cc1C(=O)N1CCC1(C)C(=O)O (stereo not given)	none (no result: MARV entry inh, LASV entry inh)
COCCn1c(SCCOc2ccccc2)nc2ccccc2c1=O	MARV entry inh inconclusive, FMDV inh 25µM
O=C(c1ccccc1)N1c2nc(-c3ccco3)nn2C2(CCCCC2)[C@@H]2CCCC[C@@H]21	MARV entry inh inconclusive
Cc1ccc(N(C)S(=O)(=O)c2cccc(C(=O)Nc3ccc(C)cn3)c2)cc1	MARV entry inh inconclusive, LASV entry inh inconclusive, FMDV inh 39.8µM
C[C@H]1[C@@H](NS(=O)(=O)c2ccc(Cl)cc2)CC[C@@]23CCCN2C(=O)CCC[C@@H]13	none (no result: MARV entry inh, VACV Venus inh, LASV entry inh, FMDV inh, VACV mCherry inh)
CC(=O)c1cc(C(=O)NC2CCCc3c2cnn3-c2cc(C)cc(C)c2)[nH]n1 (stereo not given)	none
COc1ccc2ccccc2c1CN1CCc2nnc(CNC(=O)c3cccc(F)c3)n2CC1	none (no result: MARV entry inh, LASV entry inh, HCMV inh)
CC(C)(C)c1cc(C(=O)Nc2ccc(F)cc2)n(Cc2ccc(F)cc2)n1	FMDV inh inconclusive, HCMV inh -91.9 (no result: MARV entry inh, VACV Venus inh, LASV entry inh, VACV mCherry inh)
CC(C)(O)C#Cc1ccc([C@@H]2C[C@H]3CN(c4ccccc4)C(=O)[C@]34CCCN24)s1	MARV entry inh inconclusive, VACV Venus inh inconclusive, LASV entry inh inconclusive, VACV mCherry inh inconclusive, HCMV inh -99.2
Cc1ccc(NC(=O)CSc2nnc(CCNC(=O)OC(C)(C)C)o2)c(C)c1	none (no result: VACV Venus inh, VACV mCherry inh)
CC(C)(C)OC(=O)NCCCCCc1nnc(SCc2ccc(F)cc2)o1	MARV entry inh inconclusive, FMDV inh inconclusive, HCMV inh -67
COc1ccc(Nc2nc(NCCO)nc(N3CCCC3)n2)cc1	HCMV inh inconclusive (no result: MARV entry inh, VACV Venus inh, LASV entry inh, VACV mCherry inh)
CSc1ccc(CCNC(=O)Cn2nc(C)n3c(cc4sccc43)c2=O)cc1	none (no result: LASV entry inh)
COc1ccccc1N1CCN(Cc2cc(Br)c(O)c3ncccc23)CC1	VACV Venus inh inconclusive, VACV mCherry inh inconclusive, HCMV inh -95 (no result: LASV entry inh)
CCOC(=O)COc1ccc(Br)cc1/C=C\c1[nH]c(=O)[nH]c(=O)c1[N+](=O)[O-]	FMDV inh 35µM
COc1ccc(C2=Nn3c(nnc3-c3ccccc3)SC2)cc1OC	none (no result: VACV Venus inh, VACV mCherry inh)
O=C(O)c1ccc(S(=O)(=O)/N=C2\C=C(Nc3ccccc3F)C(=O)c3ccccc32)cc1	MARV entry inh inconclusive, VACV Venus inh inconclusive, LASV entry inh inconclusive, FMDV inh inconclusive, VACV mCherry inh inconclusive, HCMV inh -98
COc1ccc(-c2cc(C)cc3c2OC(CNC(=O)c2cc(C(C)C)on2)C3)nn1 (stereo not given)	none (no result: MARV entry inh, LASV entry inh, HCMV inh)
S=c1nc[nH]c2n[nH]nc12	none (no result: MARV entry inh, LASV entry inh, FMDV inh, HCMV inh)
CCCCCCCCCCOC(=O)Cn1c(COc2cccc(C)c2)[n+](C)c2ccccc21	MARV entry inh inconclusive, VACV Venus inh inconclusive, FMDV inh 20µM
O=C(Cn1c(-c2cccs2)cc2ccccc21)NCCCN1CCN(c2ccccc2F)CC1	LASV entry inh inconclusive, HCMV inh -68.3 (no result: MARV entry inh)
CN(C)c1ccc(/C=C2\N=C(c3ccc(Cl)c([N+](=O)[O-])c3)NC2=O)cc1	LASV entry inh inconclusive
CC(C)CCNC(=O)/C=C/c1ccc(Br)cc1	MARV entry inh inconclusive, LASV entry inh 1.6µM, HCMV inh inconclusive
O=C(Nc1ccccc1)c1ccc(CN2CCc3ccccc3C2)cc1	MARV entry inh inconclusive, HCMV inh -67.1
COc1cccc(CN2CCC3(CCC(CNC(=O)c4cc(C)nn4C)O3)CC2)c1OC (stereo not given)	none (no result: MARV entry inh, LASV entry inh, HCMV inh)
CCOC(=O)C1(Cc2cccc(OC)c2)CCN(C/C=C/c2ccccc2)CC1	MARV entry inh 7.9µM, LASV entry inh inconclusive, FMDV inh inconclusive
Oc1ccc(Cl)cc1Nc1nc(NCC2CCCO2)c2ccccc2n1 (stereo not given)	FMDV inh 28.2µM (no result: MARV entry inh, VACV Venus inh, LASV entry inh, VACV mCherry inh)
COc1ccc(Nc2nccc3[nH]c(-c4cccc(OC(F)(F)F)c4)nc23)cc1OC	none (no result: MARV entry inh, VACV Venus inh, LASV entry inh, FMDV inh, VACV mCherry inh)
Nc1c(N(Cc2ccccc2)C(=O)COc2ccc(F)cc2)c(=O)[nH]c(=O)n1Cc1ccccc1	none
CC(C)(C)c1cc(C(=O)NC2CC2)n(Cc2ccc(F)cc2)n1	MARV entry inh inconclusive, LASV entry inh inconclusive
CCOc1cc(NC(=O)c2ccccn2)c(OCC)cc1NC(=O)c1ccc(Cl)cc1	none (no result: MARV entry inh, VACV Venus inh, LASV entry inh, VACV mCherry inh)
O=C(CSc1nc2c([nH]c3ccccc32)c(=O)n1-c1cccc(Cl)c1)N1CCOCC1	HCMV inh -93! (no result: MARV entry inh)
COC(=O)c1ccc(NC(=O)c2ccc(CN3CCOCC3)cc2)cc1	MARV entry inh inconclusive, FMDV inh 22µM
CCOC(=O)c1ccc(N2C(=O)c3n[nH]c(-c4ccco4)c3C2c2ccc([N+](=O)[O-])cc2)cc1 (stereo not given)	MARV entry inh inconclusive, VACV Venus inh inconclusive, LASV entry inh 23µM, FMDV inh inconclusive, VACV mCherry inh inconclusive
Cc1cc(NC(=S)N(Cc2ccc(Cl)cc2)Cc2ccc(C(=O)O)cc2)ccc1Cl	HCMV inh -62 (no result: MARV entry inh, VACV Venus inh, LASV entry inh, VACV mCherry inh)
CCCCNC(=O)CCn1c(=O)c2ccccc2n(Cc2cccc(Cl)c2)c1=O	none
CN(C(=O)C=Cc1ccccc1)c1ccccc1	HCMV inh -100.5
c1ccc(C[n+]2ccc3ccccc3c2)cc1	none

Screening data (PubChem)
